In the library only some 2.4% were active in any assay of this set; here they are far more common.
CRFBP-R2 block – blocks CRF-induced signaling of the CRF-BP/CRF-R2 complex | HEK293 CRF-R2/CRF-BP, CRF-induced calcium fluorescence | inhibition, % at 11.8 µM | actives 0.59% (n = 350,000) | AID 588475;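 active = inhibition of the ligand-induced calcium signal above about 50% at the single tested concentration, limit read from the data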
Cardiac RTF inh – cardiac RTF calcium desensitization. P19429+P45379. IANBD-labeled cardiac RTF, Ca2+ fluorescence. inhibition, % at 7.15 µM. actives 0.12% (n = 340,000). AID 493244;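 active = inhibition above the mean inhibition of all tested compounds plus 3 SD, cut at about 17% in these data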;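 note: assay run at fixed EC70 calcium of 1.6 mM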
ANO1 block – mouse TMEM16A channel inhibition, primary screen | actives 1.2% (n = 310,000) | normalized B-score (activity score, 25-100; higher = stronger inhibition) at 10 µM | HEK293 TMEM16A/YFP iodide influx fluorescence, ionomycin | Q8BHY3 | AID 588511;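 active = ratio plate-corrected score three or more library SD toward inhibition, starting fluorescence score within five deviations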;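 note: score derived from kinetic fluorescence span divided by baseline fluorescence per well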
Target sequence (Q8BHY3 whole entry, looked up): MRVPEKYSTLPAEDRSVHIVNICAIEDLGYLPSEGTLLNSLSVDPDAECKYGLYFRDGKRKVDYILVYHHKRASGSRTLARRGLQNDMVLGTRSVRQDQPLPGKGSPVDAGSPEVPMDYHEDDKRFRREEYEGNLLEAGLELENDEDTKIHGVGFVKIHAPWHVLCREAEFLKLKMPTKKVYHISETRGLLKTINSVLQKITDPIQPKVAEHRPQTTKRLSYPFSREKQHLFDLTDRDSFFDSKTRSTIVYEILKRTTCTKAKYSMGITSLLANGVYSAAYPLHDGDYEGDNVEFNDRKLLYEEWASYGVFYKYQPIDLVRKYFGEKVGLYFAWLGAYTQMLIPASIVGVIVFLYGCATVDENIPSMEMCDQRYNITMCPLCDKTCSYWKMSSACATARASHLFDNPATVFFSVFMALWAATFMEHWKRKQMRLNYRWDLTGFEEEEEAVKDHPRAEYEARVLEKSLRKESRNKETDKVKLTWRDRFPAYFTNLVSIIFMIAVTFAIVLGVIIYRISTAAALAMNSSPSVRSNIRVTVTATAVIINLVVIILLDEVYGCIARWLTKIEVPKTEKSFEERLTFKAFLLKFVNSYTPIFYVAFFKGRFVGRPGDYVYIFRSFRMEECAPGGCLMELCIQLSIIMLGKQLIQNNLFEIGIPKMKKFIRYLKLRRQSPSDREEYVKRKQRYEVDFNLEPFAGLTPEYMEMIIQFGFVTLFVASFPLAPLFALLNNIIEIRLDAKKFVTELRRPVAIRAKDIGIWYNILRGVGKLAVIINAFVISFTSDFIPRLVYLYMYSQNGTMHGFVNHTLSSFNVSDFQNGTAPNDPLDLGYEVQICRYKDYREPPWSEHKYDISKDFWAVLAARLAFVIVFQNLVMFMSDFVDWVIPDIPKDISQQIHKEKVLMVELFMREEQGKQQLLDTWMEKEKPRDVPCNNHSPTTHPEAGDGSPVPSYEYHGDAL
CRFBP-R2 agonist – agonists of human CRF-binding protein/CRF-R2 receptor complex. HEK293 CRF-R2/CRF-BP, calcium dye fluorescence (FLIPR); percent of saturating CRF peptide response. activation, % at 13.2 µM. actives 0.46% (n = 350,000). AID 588473;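 active = activation of at least 50%, plus an integration ratio under a set limit after plate pattern correction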;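 note: plate controls were neutral control wells without compound for no effect and CRF at EC100 for full effect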
RTF Ca sens act – cardiac RTF calcium sensitization; IANBD-labeled TnC RTF fluorescence at EC20 calcium; 0% EC20 calcium, 100% full calcium; activation, % at 7.2 µM; actives 0.24% (n = 340,000); AID 493008;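 active = activation above the mean over all tested compounds plus 3 SD, cut at about 30% in these data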;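 note: rise in fluorescence read as greater calcium sensitivity of cardiac thin filaments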
TMEM16A act – activators or potentiators of mouse TMEM16A chloride channel. HEK293 TMEM16A/YFP-H148Q/I152L, iodide quench fluorescence; active compounds read low. B-score at 10 µM. actives 0.3% (n = 340,000);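 active = fluorescence-ratio B-score plate-corrected deviation score at least 3 library SD below zero, with starting fluorescence score within 5 deviations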;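 note: channel opened by trigger with iodide after compound preincubation; score built on the fluorescence ratio of max minus min over baseline; more negative score means more quench and so TMEM16A activation or potentiation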
An asterisk follows results filed as active.

`COc1ccc(Cl)cc1NC(=S)NCCc1ccc(S(N)(=O)=O)cc1` gave CRFBP-R2 block -22, Cardiac RTF inh 4, ANO1 block inactive, CRFBP-R2 agonist 1, RTF Ca sens act 1 and TMEM16A act -6.2*.
`CCN(CC)S(=O)(=O)c1ccc(C(=O)NC(C)(C)C)cc1` gave CRFBP-R2 block -1, Cardiac RTF inh -5, ANO1 block inactive, CRFBP-R2 agonist 3, RTF Ca sens act 0 and TMEM16A act inactive.
For Cn1cccc1C(=O)OCC(=O)Nc1ccc2c(c1)OCCO2 the results were CRFBP-R2 block -3, Cardiac RTF inh 0, CRFBP-R2 agonist -3, RTF Ca sens act -3 and TMEM16A act inactive.
For CC(C)Nc1ccc(C(CC(N)=O)NC(=O)c2ccc(Br)cc2)cc1[N+](=O)[O-] (configuration not stated) the results were CRFBP-R2 block 2, Cardiac RTF inh 5, ANO1 block inactive, CRFBP-R2 agonist -2, RTF Ca sens act -3 and TMEM16A act inactive.
Cc1ccccc1C1CC(=O)Oc2cc(O)ccc21 (configuration not stated) was read as CRFBP-R2 block -9, Cardiac RTF inh -63, CRFBP-R2 agonist 22, RTF Ca sens act 39* and TMEM16A act inactive.
Screening CC(C)(C)C1CCC(C(=O)OCC(=O)c2ccc[nH]2)CC1 (configuration not stated) returned CRFBP-R2 block -29, Cardiac RTF inh -2, ANO1 block inactive, CRFBP-R2 agonist 2, RTF Ca sens act 0 and TMEM16A act inactive.
For Cc1cc(C(=O)NC2CCCN(Cc3ccccc3F)C2)n[nH]1 (configuration not stated) the results were CRFBP-R2 block 10, Cardiac RTF inh 0, ANO1 block inactive, CRFBP-R2 agonist 0, RTF Ca sens act 0 and TMEM16A act inactive.
CCOc1ccc(/C=N/NC(=O)c2nnn(-c3nonc3N)c2COc2ccc(F)cc2)cc1 was read as CRFBP-R2 block 4, Cardiac RTF inh -1, ANO1 block inactive, CRFBP-R2 agonist 3, RTF Ca sens act 1 and TMEM16A act -5.8*.
For O=C(O)c1cnn(-c2ccccc2)c1-c1ccccc1 the results were CRFBP-R2 block -4, Cardiac RTF inh -6, ANO1 block inactive, CRFBP-R2 agonist 2, RTF Ca sens act 4 and TMEM16A act inactive.
CCCOc1ccc(N2C(=O)CC(NCC(=O)OCC)C2=O)cc1 (configuration not stated) was read as CRFBP-R2 block -3, ANO1 block inactive, CRFBP-R2 agonist 1 and TMEM16A act inactive.
Screening C#CC[N+](C)(C)CCCCCCCC returned CRFBP-R2 block -281, Cardiac RTF inh 8, ANO1 block inactive, CRFBP-R2 agonist 275*, RTF Ca sens act -9 and TMEM16A act inactive.
`CCC(C(=O)OCC(=O)Nc1cc(Cl)cc(Cl)c1)c1ccccc1` (configuration not stated) gave CRFBP-R2 block -28, Cardiac RTF inh 7, ANO1 block 100*, CRFBP-R2 agonist 1, RTF Ca sens act 10 and TMEM16A act inactive.
`O=C(NCc1ccco1)c1sc(=S)n2c1[nH]c(=O)c1ccccc12` gave CRFBP-R2 block 27, Cardiac RTF inh 2, ANO1 block 100*, CRFBP-R2 agonist 55*, RTF Ca sens act -3 and TMEM16A act inactive.
For C[C@H]1CN([C@@H](C)CO)C(=O)Cc2cc(NS(=O)(=O)c3cccs3)ccc2O[C@H]1CN(C)S(=O)(=O)c1cn(C)cn1 the results were CRFBP-R2 block -6, Cardiac RTF inh -14, CRFBP-R2 agonist 0, RTF Ca sens act -2 and TMEM16A act inactive.
`CC1=NN(c2ccccc2)C(=O)/C1=C\C=C1/N(C)c2ccccc2C1(C)C` gave CRFBP-R2 block -32, Cardiac RTF inh -14, ANO1 block inactive, CRFBP-R2 agonist 52*, RTF Ca sens act 5 and TMEM16A act inactive.

Bioassay records from PubChem.
